We go through 37 compounds from ChEMBL document CHEMBL1157539, “Thousands of chemical starting points for antimalarial lead identification” (Nature, 2010).

The first test concerns Plasmodium falciparum. Put plainly: GSK_TCMDC: Inhibition of Plasmodium falciparum 3D7 in whole red blood cells, using parasite LDH activity as an index of growth. Test compounds present at 2uM. The class given is functional.
Compound `Cc1cc(NC(=O)Nc2ccc3ccn(C)c3c2)c2ccccc2n1` showed an Inhibition of 100%. Turning to `Cc1nc2ccc(F)cc2n1C1CCN(C(=O)Cc2ccc(F)c(F)c2)CC1`, the Inhibition is reported as 100%. The compound `CC(C)[C@H](NC(=O)c1ccc(O)c(-c2cccc(C(F)(F)F)c2)c1)C(=O)NCCN1CCCCC1` yielded an Inhibition of 99%. On the same count and under the same terms, the figure for `CCCCc1cc(NCC)nc(Nc2cccc(OC)c2)n1` is 97%.

The test system of the next test is Plasmodium falciparum. The test can be described thus: GSK_TCMDC: Inhibition of Plasmodium falciparum Dd2 in whole red blood cells, using parasite LDH activity as an index of growth. Test compounds present at 2uM. The class given is functional.
The compound `CC(=O)N/N=C/[C@H](CCc1ccccc1)NC(=O)[C@H](CC(C)C)NC(=O)c1ccc(F)cc1` came in with an Inhibition of 86%. On the same count and under the same terms, the result for `CN1CCN(CC(O)CNC(=O)Nc2ccc(Br)cc2)CC1.O=C(O)C(F)(F)F` (configuration not stated) reads 100%; that for `CCN1CCN(CCCNc2c3ccccc3nc3ccccc23)CC1.Cl`, 3%; that for `O=C(CSc1nnc(-c2ccccc2Br)[nH]1)c1c[nH]c2ccccc12`, 95%. `O=C(NCCCCCN1CCC(c2c[nH]c3ccccc23)CC1)Nc1ccc(I)c(Cl)c1`: the Inhibition is 5%.

As for `Cc1cccc2[nH]c(-c3cc(-c4cn[nH]c4)cnc3N)nc12`, the Inhibition was found to be 93%. Regarding `COc1ccccc1C1CN(Cc2coc3ccccc3c2=O)Cc2ccccc2O1` (configuration not stated), the Inhibition came to 61%.

Turning to `CC(C)N1CCC(N(Cc2ccc(-c3ccc(C(F)(F)F)cc3)cc2)C(=O)Cn2c(SCc3cccc(F)c3F)cc(=O)c3c2CCC3)CC1.O=C(O)C(O)C(O)C(=O)O`, the Inhibition came to 42%. Same read-out and setting: the result for `CC(C)CN(c1nc(C(=O)NNC(=O)[C@H](CC2CC2)NC(=O)c2cc3cc(OCCN(C)C)ccc3o2)cs1)C1CC1` reads 97%; that for `O=C(O)C(F)(F)F.O=S(=O)(NCCN1CCCC1)c1cccc(-c2cccc(CNCc3ccccc3)c2)c1`, 73%. Turning to `COc1ccc(CCn2c(=N)c(C(=O)NCc3ccc(C)cc3)cc3c(=O)n4ccccc4nc32)cc1`, the Inhibition was found to be 16%.

As for `COc1cc(Cc2cnc(N)nc2N)cc(OCCCCC2NC(=O)NC2=O)c1OC` (configuration not stated), the Inhibition was 0%. The same measure, in the same setting: the result for `CN1CCCC(COc2cc3c(cc2Br)CCN3C(=O)Nc2ccc(-c3ccncc3)c(Cl)c2)C1` (configuration not stated) reads 96%; that for `O=[N+]([O-])c1cccc(NC(=S)N2CCCN(Cc3ccc(C(F)(F)F)cc3)CC2)c1`, 49%. In turn, `CCCNCc1ccc(-c2ccc(CN(CCOC)C(=O)c3cnc(C)cn3)cc2)nc1.O=C(O)C(F)(F)F` yielded an Inhibition of 14%. As for `COc1ccc2nccc(NC(=O)N3CCC(NCc4cc5c(F)ccc(F)c5[nH]4)CC3)c2n1.O=C(O)C(=O)O`, the Inhibition was determined as 40%. Still for that read-out and setting: the result for `COc1cccc(Nc2nc(Nc3cccc(C#N)c3)cc(C(F)(F)F)n2)c1` reads 45%. `CN1CCN(c2ccnc3ccc(NC(=O)Nc4ccc5c(c4)CCC5=O)cc23)CC1`: the Inhibition was 67%. The same measure, in the same setting: the figure for `CCOC(=O)C1=C(C)NC2=C(C(=O)CC(C)(C)C2)C1c1ccc(Cl)cc1` (configuration not stated) is 84%. The same measure, in the same setting: the figure for `O=C(/C=C/c1ccc(Cl)c(Cl)c1)NCCCCCN1CCC(NC(=O)c2cccc(Cl)c2)CC1` is 23%; for `CC(C)[C@H](NCC(=O)c1ccccc1)C(=O)O.Cl` it is 0%; for `CCN(CC)CCN(Cc1ccc(-c2ccc(Cl)cc2)cc1)C(=O)Cn1cc(CN(C)C)c(=O)nc1SCc1ccc(F)cc1` it is 99%.

`Cc1ccc(C2CC(c3cccs3)=NN2C(=O)c2ccc(Br)o2)cc1` (configuration not stated) yielded an Inhibition of 69%. The compound `CCC(C)(C)c1ccc(Oc2ccc(NC(=O)Nc3ccc(Cl)c(Cl)c3)cc2)cc1` registered an Inhibition of 97%. For the compound `Cc1ccc(Nc2nc(C)cc(N3CCN(CCc4ccccc4)CC3)n2)cc1`, the Inhibition was found to be 6%. The same measure, in the same setting: the figure for `O=C(NC1CCN(c2ccnc(Nc3ccc(F)cc3)n2)C1)c1cc2ccccc2s1` (configuration not stated) is 80%; for `Cc1ccc(O)c(-c2cc(C(=O)Nc3ccc(S(=O)(=O)N4CCCC(C)C4)cc3)[nH]n2)c1` (configuration not stated) it is 97%; for `O=C(NCCN1CCC(NC(=O)c2ccc(-c3ccccn3)s2)CC1)c1cccc(C(F)(F)F)c1.O=C(O)C(F)(F)F` it is 24%.

`O=C(/C=C/c1ccc(Cl)c(Cl)c1)N1CCC(CCN2CCC(c3c[nH]c4ccncc34)CC2)CC1` came in with an Inhibition of 70%. In turn, `O=C(/C=C/c1ccc(Cl)c(Cl)c1)NCCCCCN1CC[C@H](NC(=O)c2sc3ccccc3c2Cl)C1` registered an Inhibition of 3%.

With `Cc1cnc(CN(Cc2ccc(-c3ccc(CNCCc4ccc(S(C)(=O)=O)cc4)cn3)cc2)C(=O)c2ccc([N+](=O)[O-])c(C)c2)cn1.O=C(O)C(F)(F)F`, the Inhibition came to 15%. The same measure, in the same setting: the figure for `COc1cccc(NC(=O)Nc2ccc(Nc3nc(C)cc(N4CCCC4)n3)cc2)c1` is 100%.

Turning to `O=C(NC1CCN(c2ccnc3cc(Cl)ccc23)C1)c1ccc(C(F)(F)F)cc1.O=C(O)C(F)(F)F` (configuration not stated), the Inhibition turned out to be 57%.
